From PubChem BioAssay
Most compounds without a hit are left out; they make up all but 0.52% or so of the library.
Sa helicase inh – S. aureus DNA helicase inhibition; purified S. aureus helicase, fluorescence unwinding assay; inhibition, % (no concentration beside the values); hit rate 0.05% among 120,000; AID 485395; in the data active = inhibition above about 25%, passing the limit was not always enough
Sa growth 42C – inhibitors of Staphylococcus aureus growth at 42 °C. S. aureus RN4220 growth, OD600, 20 h; stronger effect = lower value. relative growth, % (test concentration not listed). hit rate 0.53% among 170,000. AID 720641;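 active = relative growth at most 50% at the other temperature and 20+ points below 30 °C, or under 10% at both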
Of the large screens only hits and unclear results are named; the others gave an inactive call.

CCOC(=O)c1ccccc1NC(=O)N1CCc2c(sc(C)c2CC)C1c1ccccc1 (configuration not stated)	none (no result: Sa helicase inh)
CCCNC(=O)C1CCN(C(=O)c2ccccc2Cl)CC1	none
O=C(COC(=O)Cc1ccc(Cl)cc1)NCC1CCCO1 (configuration not stated)	none
N#CC1(NC(=O)COC(=O)c2ccccc2C(F)(F)F)CCCC1	none
Cc1nc2c3cc(F)ccc3n(C)c2s1	none
O=C1C(Nc2cccc(O)c2)=C(n2nnc3ccccc32)C(=O)c2ccccc21	Sa growth 42C 0.6
CC1(C)SC(CNC(=O)Cc2ccccc2)NC1C(=O)O (configuration not stated)	none (no result: Sa helicase inh)
